# Records with an inconclusive call do not appear. Unmarked numbers belong to inactive results. Activity calls are given as the source filed them. The call rests on the fitted dose curve; in most records, active means well fitted inhibition curve with a large enough effect; inconclusive means small, poorly fitted or top-dose-only effect; inactive means flat fitted curve, though single readings scatter.
# System: ATS95
# Test: qHTS profiling for inhibitors of Plasmodium falciparum proliferation (AID 504749); further: nearly all actives have a fitted effect of over 60% in size;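 on activity, negative = inhibition: 0% = DMSO vehicle and full inhibition = artemisinin control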
# Details: P. falciparum in erythrocytes, SYBR Green DNA, 72 h; series mostly up to 28.7 µM; activity, negative = inhibition: at the top concentration
# In short: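 In a 72 h erythrocytic culture (37 C, humidified, 5% CO2) at 2.5% hematocrit and 0.3% starting parasitemia, compounds were tested; SYBR Green I in detergent lysis buffer stained parasite DNA overnight.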
# Potency means the concentration at half of the fitted maximal effect.
Structure (SMILES),Potency,"activity, negative = inhibition"
CC[N+](CC)(CCNC(=O)C(=O)NCC[N+](CC)(CC)Cc1ccccc1Cl)Cc1ccccc1Cl,2.82 µM (active),
O=C1[C@H]2CCCC[C@H]2C(=O)N1CCCCN1CCN(c2nsc3ccccc23)CC1,,-9.79%
COc1ccc(C2C(=O)c3ccccc3C2=O)cc1,,0.261%
NC(CS)C(=O)O (configuration not stated),12.6 µM (active),
CCCCc1nc(Cl)c(CO)n1Cc1ccc(-c2ccccc2-c2nn[nH]n2)cc1,12.6 µM (active),
CCCCCCCCCCCCCCCCCC(=O)OCC(O)CO (configuration not stated),,6.58%
COc1cccc(CCc2ccccc2OCC(CN(C)C)OC(=O)CCC(=O)O)c1 (configuration not stated),5.62 µM (active),
CCOc1ccc(Cc2nccc3cc(OCC)c(OCC)cc23)cc1OCC,,-0.312% [at 12.8 µM]
CN1CCC[C@@H]1c1cccnc1,,7.09%
CCCCCCCCCCCCCCNCCO,,-7.21%
CCN(CC)C(=O)/C(C#N)=C/c1cc(O)c(O)c([N+](=O)[O-])c1,,-7.05%
O=C(CCCN1CCC(O)(c2ccc(Br)cc2)CC1)c1ccc(F)cc1,3.16 µM (active),
CC(C)COC(=O)c1ccc(N)cc1,,-40.8%
C[C@@H]1C(=O)NC2=Nc3cccc(Cl)c3CN21,,-4.55%
CCCCC(CC)CN=C(N)NC(N)=NCCCCCCN=C(N)NC(N)=NCC(CC)CCCC (configuration not stated),1.41 µM (active),
Cc1ccc(O)c2ncccc12,,-22.2%
CC(C)N=C(N)/N=C(\N)Nc1ccc(Cl)cc1,,-22.8% [at 12.8 µM]
Oc1ccc(Cl)c2cccnc12,,-3.18%
O=C(Nc1ccc(Oc2ccc(Cl)cc2)c(Cl)c1)c1cc(I)cc(I)c1O,,-15.2%
CNCCC=C1c2ccccc2CCc2ccccc21,5.62 µM (active),
CN(C)CC/C=C1\c2ccccc2Sc2ccc(Cl)cc21,11.2 µM (active),
Oc1ccc(O)cc1,,-10.6%

# Reference: PubChem BioAssay (NCATS)
